Measurements published in PubChem BioAssay AID1159580 (chemical genetic matrix, 2015).
The whole screen tested about 5,500 compounds, of which about 2,000 (36%) were called active. Roughly 18% stayed inconclusive and do not appear here. No stated cut-off is given here; in the data, active means normalized growth mostly below about 0.91 (no sharp cut-off); inconclusive means no clear call, values can overlap the other calls; inactive means mostly above about 0.92. The list shows a part of the results.

Assay: chemical genetic growth profiling, strain panel (AID 1159580);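 further: tested at 20 µM; growth read once vehicle control cultures reached saturation at 30 °C; 1 = growth at the plate median or of vehicle wells; lower values mean less growth of the strain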
Details: growth OD

Measured: normalized growth

CCC(C)C(=O)OC1CC2(C)C(c3ccoc3)OC(=O)CC23OC2(C)OC34C(OC(=O)C(C)C)C3(O)C(OC(=O)C5(C)OC5C)C5(C)CC3(O)C(C)(C5C(=O)OC)C14O2 (stereo unspecified)
inactive: S. cerevisiae deletion strains, locus YAL013W, strain DEP1, active compounds read low 1.02 | S. cerevisiae deletion strains, locus YBR021W, strain FUR4, active compounds read low 1.01 | S. cerevisiae deletion strains, locus YBR229C, strain ROT2, active compounds read low 1 | S. cerevisiae deletion strains, locus YCL029C, strain bik1, active compounds read low 1.04 | S. cerevisiae deletion strains, locus YDL035C, strain GPR1, active compounds read low 0.993 | S. cerevisiae deletion strains, locus YDL074C, strain BRE1, active compounds read low 1.01 | S. cerevisiae deletion strains, locus YDL101C, strain DUN1, active compounds read low 1.02 | S. cerevisiae deletion strains, locus YDL134C, strain PPH21, active compounds read low 1.01 | S. cerevisiae deletion strains, locus YDL185W, strain tfp1, active compounds read low 1.03 | S. cerevisiae deletion strains, locus YDL192W, strain arf1, active compounds read low 1.01 | S. cerevisiae deletion strains, locus YDR101C, strain arx1, active compounds read low 1.02 | S. cerevisiae deletion strains, locus YDR150W, strain NUM1, active compounds read low 1.02 | S. cerevisiae deletion strains, locus YDR162C, strain NBP2, active compounds read low 0.996 | S. cerevisiae deletion strains, locus YDR318W, strain mcm21, active compounds read low 1.03 | S. cerevisiae deletion strains, locus YDR388W, active compounds read low 1.02 | S. cerevisiae deletion strains, locus YDR502C, strain sam2, active compounds read low 1.03 | S. cerevisiae deletion strains, locus YEL061C, strain CIN8, active compounds read low 1.01 | S. cerevisiae deletion strains, locus YER110C, active compounds read low 1.02 | S. cerevisiae deletion strains, locus YER155C, strain BEM2, active compounds read low 1.02 | S. cerevisiae deletion strains, locus YER167W, strain BCK2, active compounds read low 1.02 | S. cerevisiae deletion strains, locus YGL078C, strain dbp3, active compounds read low 1.02 | S. cerevisiae deletion strains, locus YGL086W, strain mad1, active compounds read low 1 | S. cerevisiae deletion strains, locus YGL248W, strain PDE1, active compounds read low 1.01 | S. cerevisiae deletion strains, locus YGR078C, strain PAC10, active compounds read low 1.02 | S. cerevisiae deletion strains, locus YGR135W, strain pre9, active compounds read low 1.03 | S. cerevisiae deletion strains, locus YGR229C, strain SMI1, active compounds read low 1.03 | S. cerevisiae deletion strains, locus YGR252W, strain gcn5, active compounds read low 0.977 | S. cerevisiae deletion strains, locus YHR030C, strain SLT2, active compounds read low 1.02 | S. cerevisiae deletion strains, locus YHR079C, strain IRE1 (second series), active compounds read low 1.02 | S. cerevisiae deletion strains, locus YHR094C, strain hxt1, active compounds read low 1.01 | S. cerevisiae deletion strains, locus YHR129C, strain ARP1, active compounds read low 1.01 | S. cerevisiae deletion strains, locus YHR200W, strain rpn10, active compounds read low 1.04 | S. cerevisiae deletion strains, locus YIL066C, strain RNR3, active compounds read low 1.02 | S. cerevisiae deletion strains, locus YIL073C, strain SPO22, active compounds read low 1 | S. cerevisiae deletion strains, locus YIL125W, strain kgd1, active compounds read low 1.01 | S. cerevisiae deletion strains, locus YIR030C, strain dcg1, active compounds read low 1.02 | S. cerevisiae deletion strains, locus YJL095W, strain BCK1, active compounds read low 1.04 | S. cerevisiae deletion strains, locus YJL134W, strain LCB3, active compounds read low 1.01 | S. cerevisiae deletion strains, locus YJL168C, strain set2, active compounds read low 1.02 | S. cerevisiae deletion strains, locus YJL187C, strain SWE1 (second series), active compounds read low 1.03 | S. cerevisiae deletion strains, locus YJR043C, strain POL32, active compounds read low 1.04 | S. cerevisiae deletion strains, locus YJR075W, strain HOC1, active compounds read low 1.03 | S. cerevisiae deletion strains, locus YKL009W, strain mrt4, active compounds read low 0.994 | S. cerevisiae deletion strains, locus YKL068W, active compounds read low 1.01 | S. cerevisiae deletion strains, locus YKL085W, strain MDH1 (second series), active compounds read low 1.01 | S. cerevisiae deletion strains, locus YKL085W, strain MDH1, active compounds read low 1.01 | S. cerevisiae deletion strains, locus YKL190W, strain CNB1, active compounds read low 1 | S. cerevisiae deletion strains, locus YKR001C, strain vps1, active compounds read low 1.01 | S. cerevisiae deletion strains, locus YLR039C, strain RIC1, active compounds read low 0.862 | S. cerevisiae deletion strains, locus YLR058C, strain SHM2, active compounds read low 0.999 | S. cerevisiae deletion strains, locus YLR102C, strain apc9, active compounds read low 1.01 | S. cerevisiae deletion strains, locus YLR262C, strain YPT6, active compounds read low 0.77 | S. cerevisiae deletion strains, locus YLR268W, strain sec22, active compounds read low 1.05 | S. cerevisiae deletion strains, locus YLR330W, strain CHS5, active compounds read low 1.08 | S. cerevisiae deletion strains, locus YLR342W, strain FKS1 (second series), active compounds read low 1.01 | S. cerevisiae deletion strains, locus YLR371W, strain rom2, active compounds read low 1.03 | S. cerevisiae deletion strains, locus YLR418C, strain cdc73, active compounds read low 0.985 | S. cerevisiae deletion strains, locus YML016C, strain PPZ1, active compounds read low 1 | S. cerevisiae deletion strains, locus YML032C, strain rad52, active compounds read low 1.03 | S. cerevisiae deletion strains, locus YML124C, strain tub3, active compounds read low 1.01 | S. cerevisiae deletion strains, locus YMR078C, strain ctf18, active compounds read low 1.03 | S. cerevisiae deletion strains, locus YMR223W, strain ubp8, active compounds read low 0.999 | S. cerevisiae deletion strains, locus YMR263W, strain SAP30, active compounds read low 1.04 | S. cerevisiae deletion strains, locus YMR307W, strain GAS1, active compounds read low 0.923 | S. cerevisiae deletion strains, locus YNL067W, strain RPL9B, active compounds read low 1.03 | S. cerevisiae deletion strains, locus YNL128W, strain TEP1, active compounds read low 1.01 | S. cerevisiae deletion strains, locus YNL153C, strain GIM3, active compounds read low 1.03 | S. cerevisiae deletion strains, locus YNL233W, strain BNI4, active compounds read low 1.01 | S. cerevisiae deletion strains, locus YNL250W, strain rad50, active compounds read low 1.02 | S. cerevisiae deletion strains, locus YNL271C, strain bni1, active compounds read low 1.03 | S. cerevisiae deletion strains, locus YNL298W, strain CLA4, active compounds read low 1.03 | S. cerevisiae deletion strains, locus YNL307C, strain MCK1, active compounds read low 1.03 | S. cerevisiae deletion strains, locus YNL322C, strain KRE1, active compounds read low 1.02 | S. cerevisiae deletion strains, locus YNR052C, strain pop2, active compounds read low 1.02 | S. cerevisiae deletion strains, locus YOL006C, strain TOP1, active compounds read low 0.923 | S. cerevisiae deletion strains, locus YOL012C, strain htz1 1.81 | S. cerevisiae deletion strains, locus YOL147C, strain pex11, active compounds read low 1.03 | S. cerevisiae deletion strains, locus YOR061W, strain CKA2, active compounds read low 0.991 | S. cerevisiae deletion strains, locus YOR069W, strain VPS5, active compounds read low 1.01 | S. cerevisiae deletion strains, locus YOR136W, strain idh2, active compounds read low 1.01 | S. cerevisiae deletion strains, locus YOR144C, strain elg1, active compounds read low 1.01 | S. cerevisiae deletion strains, locus YOR184W, strain ser1, active compounds read low 1.04 | S. cerevisiae deletion strains, locus YOR316C, strain cot1, active compounds read low 1.02 | S. cerevisiae deletion strains, locus YPL055C, strain LGE1, active compounds read low 1.05 | S. cerevisiae deletion strains, locus YPL241C, strain CIN2, active compounds read low 1.01 | S. cerevisiae deletion strains, locus YPR119W, strain clb2, active compounds read low 1.01 | S. cerevisiae deletion strains, locus YPR141C, strain kar3, active compounds read low 1.03 | S. cerevisiae deletion strains, locus YPR163C, strain tif3, active compounds read low 1.02 | S. cerevisiae deletion strains, locus YPR167C, strain met16, active compounds read low 1.02 | S. cerevisiae deletion strains, strain wtn01, active compounds read low 1.03 | S. cerevisiae strains, strain wild type, active compounds read low 1
